NR3A LBD binder: binders of NR3A ligand-binding domain, primary screen, biophysical, differential scanning fluorimetry, uHTS; hit rate 2.5% among 340,000; Tm shift relative to glycine control, % at 25 µM; Glutamate receptor ionotropic, NMDA 3A (GRIN3A) ligand-binding domain; NR3A LBD differential scanning fluorimetry, Tm shift; 0% = protein alone, 100% = glycine-bound protein; AID 1259313, 2017;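 active = melting temperature shift of at least 10% of the positive control shift, at one fixed dose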
ADAM17 inh: ADAM17 inhibitors, primary screen, biochemical, QFRET; inhibition, % at 6.95 µM; hit rate 0.83% among 370,000; Disintegrin and metalloproteinase domain-containing protein 17 (Homo sapiens), P78536; recombinant ADAM17, EDANS/DABCYL FRET peptide cleavage;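 active = inhibition above the mean of compounds lying between control limits plus 3 SD, set per campaign, cut at about 8.5% in these data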
proKLK7 act: proKLK7 zymogen activators, primary screen, biochemical, fluorescence intensity. activation, % at 7 µM. purified proKLK7, EDANS-DABCYL substrate fluorescence; 100% is mature enzyme control, 0% vehicle. hit rate 0.9% among 370,000;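 active = activation above the mean of all tested compounds plus 3 SD, computed per campaign excluding outliers beyond control limits, cut at about 13% in these data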
FAS-TE inh: FAS thioesterase domain inhibitors, primary screen, biochemical, fluorescence intensity, uHTS | recombinant FAS-TE, OMFH fluorogenic substrate, fluorescence endpoint | inhibition, % at 15 µM | hit rate 0.67% among 360,000 | Fatty acid synthase (Homo sapiens), P49327;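 active = compounds whose normalised, plate-corrected inhibition of enzyme fluorescence in the single-dose primary screen is 50% or more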
ADAM10 inh: human ADAM10 inhibitors, primary screen, biochemical, QFRET, HTS | AID 720582, 2013 | recombinant ADAM10, EDANS/DABCYL FRET peptide cleavage, 3 h | inhibition, % at 7 µM | hit rate 0.62% among 370,000 | Disintegrin and metalloproteinase domain-containing protein 10 (Homo sapiens), O14672;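 active = inhibition above a per-campaign cutoff equal to the mean of compounds falling between control-based bounds plus 3 SD, cut at about 20% in these data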
Target sequence (O14672 214-748 limits assumed): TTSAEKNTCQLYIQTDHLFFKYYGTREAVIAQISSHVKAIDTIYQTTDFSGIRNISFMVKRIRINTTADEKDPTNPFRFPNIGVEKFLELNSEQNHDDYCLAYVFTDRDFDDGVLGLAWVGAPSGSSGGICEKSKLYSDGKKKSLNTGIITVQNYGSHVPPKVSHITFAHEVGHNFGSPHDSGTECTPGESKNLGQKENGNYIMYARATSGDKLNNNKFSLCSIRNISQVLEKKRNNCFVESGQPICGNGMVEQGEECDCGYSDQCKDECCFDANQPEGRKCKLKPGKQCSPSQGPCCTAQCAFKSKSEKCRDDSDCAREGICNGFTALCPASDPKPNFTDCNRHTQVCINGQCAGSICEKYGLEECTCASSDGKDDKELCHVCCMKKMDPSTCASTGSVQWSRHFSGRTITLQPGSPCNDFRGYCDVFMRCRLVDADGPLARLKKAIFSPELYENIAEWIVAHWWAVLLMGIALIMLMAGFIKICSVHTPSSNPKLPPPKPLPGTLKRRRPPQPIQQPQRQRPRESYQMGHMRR
Numbers stand for hits. Rows were chosen to be rich in hits. Some 4.6% of all compounds tested hit in one or more screens of this group.

CCCCN(C)C(=O)c1cc2cc3cc(OC)ccc3nc2o1 was read as NR3A LBD binder inactive, ADAM17 inh inactive, proKLK7 act inactive, FAS-TE inh inactive and ADAM10 inh inactive.
For Cc1ccc(-c2ccc(C3C(C#N)=C(N)Oc4n[nH]c(C)c43)o2)cc1 (stereo unspecified) the results were NR3A LBD binder inactive, ADAM17 inh inactive, proKLK7 act inactive, FAS-TE inh inactive and ADAM10 inh inactive.
O=C(NNc1ccccc1[N+](=O)[O-])Nc1ccc(Cl)c(Cl)c1 was read as NR3A LBD binder 15, ADAM17 inh inactive, proKLK7 act inactive, FAS-TE inh inactive and ADAM10 inh inactive.
Screening CC1=C2NC(N)=[N+](Cc3ccc4c(c3)OCO4)CC2NOC1 (stereo unspecified) returned ADAM17 inh inactive and ADAM10 inh inactive.
Cc1nc(SCC(=O)N(C)c2ccccc2)[nH]c(=O)c1C was read as ADAM17 inh inactive and ADAM10 inh inactive.
`O=C(Nc1cccc(O)c1)c1cc(-c2cccs2)on1` gave NR3A LBD binder 15, ADAM17 inh inactive, proKLK7 act inactive, FAS-TE inh inactive and ADAM10 inh inactive.
Screening O=C(NCC1CCCO1)C1CCN(C(=O)c2ccc(Br)cc2)CC1 (stereo unspecified) returned NR3A LBD binder 14, ADAM17 inh inactive, proKLK7 act inactive, FAS-TE inh inactive and ADAM10 inh inactive.
Nc1nonc1-n1nnc(C(=O)N/N=C/c2cccnc2)c1CSC1=NCCS1 was read as NR3A LBD binder inactive, ADAM17 inh inactive, proKLK7 act inactive, FAS-TE inh inactive and ADAM10 inh inactive.
`COc1ccc(NC(=O)c2cc(-c3cccc(OC)c3)on2)cc1` gave NR3A LBD binder inactive, ADAM17 inh inactive, proKLK7 act inactive, FAS-TE inh inactive and ADAM10 inh inactive.
CCCOc1ccc(C(=O)Nn2c(C)nc3ccccc3c2=O)cc1 was read as NR3A LBD binder 10.5, ADAM17 inh inactive, proKLK7 act inactive, FAS-TE inh inactive and ADAM10 inh inactive.
Screening CC(C)(C)c1ccc2c(c1)C(=O)c1ccccc1C2=O returned NR3A LBD binder 24, ADAM17 inh inactive, proKLK7 act inactive, FAS-TE inh inactive and ADAM10 inh inactive.
CC(=O)Nc1ccc(S(=O)(=O)Nc2nc3ccccc3nc2Nc2ccc3ccccc3c2)cc1 was read as NR3A LBD binder 34, ADAM17 inh inactive, proKLK7 act inactive, FAS-TE inh inactive and ADAM10 inh inactive.
Screening COc1ccc(C(=O)Nc2cc(OC)c(Cl)cc2Cl)cc1 returned NR3A LBD binder inactive, ADAM17 inh inactive, proKLK7 act inactive, FAS-TE inh inactive and ADAM10 inh inactive.
NC(=O)c1ccsc1NC(=O)c1ccc(S(=O)(=O)N2CCCc3ccccc32)cc1 was read as NR3A LBD binder 16, ADAM17 inh inactive, proKLK7 act inactive, FAS-TE inh inactive and ADAM10 inh inactive.
Screening O=C(COCc1ccccc1)N1CCC(Oc2cccnc2)CC1 returned ADAM17 inh inactive, proKLK7 act inactive and ADAM10 inh inactive.
CCOc1ccc(OCC)c(NC(=O)CN2CCN(c3cccc(C)c3C)CC2)c1 was read as NR3A LBD binder 11, ADAM17 inh inactive, proKLK7 act inactive, FAS-TE inh inactive and ADAM10 inh inactive.
For COc1ccc2c(c1)CCCN2C(=O)C1CCCN(S(=O)(=O)c2cccc3cccnc23)C1 (stereo unspecified) the results were ADAM17 inh inactive, proKLK7 act inactive and ADAM10 inh inactive.
For COc1nc(Cl)cn(-c2ccc(C)cc2)c1=O the results were NR3A LBD binder inactive, ADAM17 inh inactive, proKLK7 act inactive, FAS-TE inh inactive and ADAM10 inh inactive.
For COc1ccc2nc3sc(C(=O)NCCN4CCc5ccccc5C4)cc3cc2c1 the results were NR3A LBD binder 19, ADAM17 inh inactive, proKLK7 act inactive, FAS-TE inh inactive and ADAM10 inh inactive.
Screening COc1ccc(CNC(=O)c2sc3nc(C)c(Cl)c(C)c3c2N)cc1 returned ADAM17 inh inactive, proKLK7 act inactive and ADAM10 inh inactive.
For Cc1cc2c(nc1C)CCCN2S(=O)(=O)c1cccs1 the results were ADAM17 inh inactive, proKLK7 act inactive and ADAM10 inh inactive.
Screening COC(=O)c1ccc2[nH]c3cccc(/C(=C/c4ccccc4)c4ccccc4)c3c2c1 returned NR3A LBD binder 24, ADAM17 inh inactive, proKLK7 act inactive, FAS-TE inh inactive and ADAM10 inh inactive.
`Cc1c(C(=O)NC(=S)NCC(C)C)oc2ccccc12` gave NR3A LBD binder 18, ADAM17 inh inactive, proKLK7 act inactive, FAS-TE inh inactive and ADAM10 inh inactive.
Screening Cc1cccc(NC(=S)N/N=C/c2c[nH]c3ccccc23)c1 returned NR3A LBD binder 33, ADAM17 inh inactive, proKLK7 act inactive, FAS-TE inh inactive and ADAM10 inh inactive.
Screening CC(=O)Nc1ccc(Nc2nc(C(F)(F)F)nc3c2nnn3Cc2ccccc2Cl)cc1 returned NR3A LBD binder 13, ADAM17 inh inactive, proKLK7 act inactive, FAS-TE inh inactive and ADAM10 inh inactive.
`CCC(=O)Nc1ccc(NC(=O)c2oc3ccccc3c2C)cc1` gave NR3A LBD binder 29, ADAM17 inh inactive, proKLK7 act inactive, FAS-TE inh inactive and ADAM10 inh inactive.
For Cc1cccc(N2CCN(CC(=O)Nc3ccccc3[N+](=O)[O-])CC2)c1C the results were NR3A LBD binder 15, ADAM17 inh inactive, proKLK7 act inactive, FAS-TE inh inactive and ADAM10 inh inactive.
Nc1cc(Cl)cc2c1-c1ccc(Cl)cc1C2 was read as NR3A LBD binder 23, ADAM17 inh inactive, proKLK7 act inactive, FAS-TE inh inactive and ADAM10 inh inactive.
COc1ccccc1NC(=O)Nc1nc(CC(=O)Nc2ccc(F)cc2)cs1 was read as NR3A LBD binder 33, ADAM17 inh inactive, proKLK7 act inactive, FAS-TE inh inactive and ADAM10 inh inactive.
CC(=O)Nc1cc(Cl)c(N=Cc2ccc(O)cc2O)cc1Cl was read as NR3A LBD binder inactive, ADAM17 inh inactive, proKLK7 act inactive, FAS-TE inh inactive and ADAM10 inh inactive.
